# Source: PubChem BioAssay (NCATS)
# Results filed as inconclusive are left out. Entries that show only a call come without a potency. Activity calls are given as the source filed them. Unless noted, calls follow the shape of the dose curve; as a rule, active = well fitted curve in the direction sought with a large enough effect; inconclusive = small, poorly fitted or top-dose-only effect, or another doubt; inactive = no such curve, though single readings can be large; an effect the other way counts as inactive or inconclusive.
# Key:
# [1] = target: Calcium and integrin-binding protein 1 (Homo sapiens) (UniProt Q99828); assay: Primary qHTS for Identification of Calcium Integrin Binding Protein 1 (CIB1) Competitor (AID 1508620);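 also: GST tagged CIB1 binding a fluorescein labelled alphaIIb integrin peptide tracer; top concentration of the series differs between compounds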
# Summary of the method: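 Fluorescence polarization competition: GST-tagged CIB1 (1 uM final) preincubated with compound 15 min at room temperature, then FITC-labelled alphaIIb peptide (100 nM final) added. After 15 min at room temperature, polarization read at Ex 480/Em 540.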
# [2] = Primary qHTS for inhibitors of nuclear receptor binding SET domain protein 2 (NSD2) in an isogenic RCH-ACV NSD2 p.E1099K mutant (9B) (AID 1645876); also: potency is read from the fitted curve at half-maximal effect; nearly all actives have a fitted effect of over 70% in size
# [3] = target: Glutathione peroxidase 1 (Homo sapiens) (UniProt P07203); assay: Primary qHTS Assay for Inhibitors of Recombinant Selenoprotein Glutathione Peroxidase 1 (GPX1) (AID 1845191); also: nearly all actives have a fitted effect of over 65% in size
# Summary of the method: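 GR-coupled assay: compounds preincubated 30 min at room temperature with GPX1, then reaction started with CHP; final 10 nM GPX1, 1 mM GSH, 0.5 mM CHP, 0.5 mM NADPH, 100 nM GR, 0.01% BSA, pH 7.5 Tris buffer. NADPH fluorescence (340/450 nm) read at 0 and 15 min.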
# [4] = target: Phospholipid hydroperoxide glutathione peroxidase GPX4 (Homo sapiens) (UniProt P36969); assay: Primary qHTS Assay for Inhibitors of Recombinant Selenoprotein Glutathione Peroxidase 4 (GPX4) (AID 1845192); also: nearly all actives have a fitted effect of over 65% in size
# Summary of the method: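 GR-coupled assay: recombinant GPX4 preincubated 30 min with compound at room temperature; final 200 nM GPX4, 1 mM GSH, 0.5 mM cumene hydroperoxide, 0.5 mM NADPH, 100 nM GR, 0.01% BSA, pH 7.5 Tris. NADPH fluorescence (340/450 nm) read at 0 and 15 min.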
# [5] = target: Luciferin 4-monooxygenase (Photinus pyralis) (UniProt P08659); assay: Primary firefly luciferase (FLuc) qHTS assay for identification of artifact compounds. (AID 1845220); conditions: outcome: dose series up to 54.1 µM unless noted; also: nearly all actives have a fitted effect of over 60% in size
# Summary of the method: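 Titrated compounds were incubated 15 min at RT, protected from light, with luciferin and ATP at 10 uM; reaction started with 10 nM FLuc, luminescence imaged at 5 min, and concentration-response fitted by Hill equation.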
# [6] = Primary fluorescence-based thiol-reactive (MSTI) qHTS assay for identification of artifact compounds. (AID 1845221);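 also: thiol-reactive compounds lower the probe fluorescence signal; nearly all actives have a fitted effect of over 65% in size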
# Summary of the method: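 Reactivity toward the thiol probe MSTI (4 uM) is scored by fluorescence at Ex/Em 525/598 nm after 1 h at room temperature. Acetyl-MSTI and MSTI define the activity scale.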
# [7] = tested on: Nanoluciferase (engineered Oplophorus gracilirostris luciferase); assay: Primary Nanoluciferase (NLuc) qHTS assay for identification of artifact compounds. (AID 1845222);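 also: NLuc secreted into diluted conditioned medium of S16 cells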
# Summary of the method: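 qHTS format, against NLuc in S16 cell-conditioned medium. Nano-Glo substrate 1:100 was added after 15 min at room temperature. Luminescence was taken after a further 5 min.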
# [8] = Primary redox qHTS assay for identification of artifact compounds. (AID 1845223)
# Summary of the method: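 Amplex Red (25 uM) and HRP (250 mU/mL) in HBSS, with compounds for 15 min, then 250 uM DTT for 30 min, room temperature, dark. Fluorescence 525/598 nm read; normalized to DMSO and 10 uM DA3003; Hill fit.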
# [9] = tested on: JEG-3; assay: Primary qHTS to identify gynecologic anti-cancer compounds using libraries of approved drugs and bioactive compounds (AID 1345084); conditions: Gynecologic cancer cell panel viability, ATPlite luminescence, 48 h; series mostly up to 57.5 µM; also: nearly all actives have a fitted effect of over 55% in size
# Summary of the method: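 Measured: luminescence after ATPlite addition (15 min, RT). Exposure: 48 h, 37 C, 5% CO2.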
# [10] = target: Alpha-galactosidase (Coffea arabica) (UniProt Q42656); assay: Counterscreen for Glucocerebrosidase Inhibitors: qHTS Assay for Coffee Bean alpha-Galactosidase at pH 4.5 (AID 957)
# Summary of the method: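 Coffee bean enzyme (2 nM) with 80 uM 4-methylumbelliferyl alpha-D-galactopyranoside in 50 mM citric acid, 0.005% Tween-20, pH 4.5, 20 min at room temperature; compounds 0.7 nM–77 uM. Stopped at pH 10, fluorescence 365/440 nm; AC50 from Hill fits.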
# [11] = target: Alpha-galactosidase (Coffea arabica) (UniProt Q42656); assay: Counterscreen for Glucocerebrosidase Inhibitors: qHTS Assay for Coffee Bean alpha-Galactosidase at pH 5.9 (AID 998)
# Summary of the method: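 Green coffee bean enzyme (2 nM) with 4-methylumbelliferyl alpha-D-galactopyranoside (80 uM) in 50 mM citric acid, 0.005% Tween-20, pH 5.9, 20 min at room temperature; compounds 0.7 nM–77 uM. Stopped at pH 10, fluorescence Ex365/Em440; Hill-fit AC50.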
# [12] = Validation screen for inhibitors of Lassa infection (AID 463096; calls by dose curve)
# [13] = Inducers of the Endoplasmic Reticulum Stress Response (ERSR) in human glioma: Validation (AID 504836)
# Summary of the method: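 Stably transfected U87-MG glioma cells carrying a GRP78-based luciferase sensor; 16 h compound incubation. Luminescence end-point read 10 min after Bright-Glo addition at room temperature.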
# [14] = Cytotoxicity counterscreen for inhibitors of SARS-CoV-2 cell entry (AID 1645845; calls by dose curve; also: nearly all actives have a fitted effect of over 50% in size)
# Summary of the method: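 HEK293-ACE2 cells (Expi293F stably expressing human ACE2) seeded overnight, then compound for 1 h plus 48 h at 37C. Viability as ATP content by luminescence; normalized to wells with cells and media-only wells.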
# [15] = Primary qHTS to identify inhibitors of SARS-CoV-2 cell entry (AID 1645846; calls by dose curve; also: nearly all actives have a fitted effect of over 45% in size); conditions: activity change, negative = inhibition: at 57.1 µM (top of the series) unless noted
# Summary of the method: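 Luminescence readout (Bright-Glo luciferase) 48 h after pseudoparticle addition. HEK293-ACE2 cells, 1500/well; compound pre-incubation 1 h; Normalized to spike PP and bald PP.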
# [16] = tested on: CRL-7250; assay: qHTS assay to identify novel small-molecules to repurpose for Merkel cell carcinoma treatment (AID 1296009); conditions: MCC and control cell lines, CellTiter-Glo viability, 72 h; series mostly up to 92 µM; also: nearly all actives have a fitted effect of over 60% in size
# Summary of the method: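 Cells were treated for 72 hr at 37 degree celsius with compounds in 8- or 11-point dose response. Viability was read by CellTiter-Glo luminescence, normalized to no-cell (cytotoxicity) and DMSO controls.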
# [17] = P-glycoprotein substrates identified in KB-8-5-11 adenocarcinoma cell line, qHTS therapeutic library screen (AID 1346987); also: potency is read from the fitted curve at half-maximal effect; nearly all actives have a fitted effect of over 65% in size
# Summary of the method: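 KB-8-5-11, a colchicine-selected P-gp-overexpressing KB-3-1 subline, was grown without colchicine for the assay. Cells were seeded at 500 cells/well, dosed in concentration-response and incubated 72 h at 37 degree C, 5% CO2. Viability was read by CellTiter-Glo luminescence.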
# [18] = tested on: Zika virus NS2B-NS3 protease; assay: Primary screen GU AMC qHTS for Zika virus inhibitors (AID 1347154); also: nearly all actives have a fitted effect of over 70% in size
# Summary of the method: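 Unlinked Zika NS2B hydrophilic domain–NS3 protease complex at 25 nM in 10 mM Tris-HCl pH 8.0, 0.01% Tween 20, with an AMC peptide substrate. Fluorescence change (340/450 nm) over 15 min at room temperature, normalized to controls, fitted to 4-parameter Hill.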
# [19] = Primary qHTS for small molecule stabilizers of the endoplasmic reticulum resident proteome: Secreted ER Calcium Modulated Protein (SERCaMP) assay (AID 1508630)
# Summary of the method: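 GLuc-SERCaMP-expressing SH-SY5Y cells, pretreated 16 h with compound, are challenged with thapsigargin to empty ER calcium stores; after 4 h, coelenterazine is added directly to the medium and luminescence is imaged.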
# [20] = Primary qHTS for inhibitors of nuclear receptor binding SET domain protein 2 (NSD2) in an RCH-ACV wild type WT cells (2C) (AID 1645877); also: potency is read from the fitted curve at half-maximal effect; nearly all actives have a fitted effect of over 70% in size
# [21] = P-glycoprotein substrates identified in KB-3-1 adenocarcinoma cell line, qHTS therapeutic library screen (AID 1346986);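 also: potency is read from the fitted curve at half-maximal effect; potency is for cytotoxicity meaning loss of cell viability; nearly all actives have a fitted effect of over 60% in size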
# Summary of the method: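 KB-3-1 parental and colchicine-selected P-gp-overexpressing KB-8-5-11 cells (colchicine omitted during assay), 500 cells/well, dosed in dose-response for 72 h at 37 °C; CellTiter-Glo luminescence. Cytotoxic: curve class -1.1 to -2.4, max response >50%, AC50 < 10 uM.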
# [22] = target: Catechol O-methyltransferase (Homo sapiens) (UniProt P21964); assay: Confirmatory Screen for Target Class Profiling of Small Molecule Inhibitors of Methyltransferases (AID 1745852; calls by dose curve; also: potency is read from the fitted curve at half-maximal effect); conditions: MTase-Glo luminescence, SAH detection, recombinant enzyme; measured here: COMT max response; stronger effect = lower value
# [23] = target: Guanidinoacetate N-methyltransferase (Homo sapiens) (UniProt Q14353); assay: as above; conditions: activity change, negative = inhibition: at 57.3 µM (top of the series) unless noted
# [24] = target: Nicotinamide N-methyltransferase (Homo sapiens) (UniProt P40261); assay: as above; conditions: MTase-Glo luminescence, SAH detection, recombinant enzyme; measured here: NNMT max response; stronger effect = lower value
# [25] = target: Phenylethanolamine N-methyltransferase (Homo sapiens) (UniProt P11086); assay: as above; conditions: MTase-Glo luminescence, SAH detection, recombinant enzyme; measured here: PNMT max response; stronger effect = lower value
# Sequence of Phenylethanolamine N-methyltransferase (Homo sapiens) (P11086 whole entry, looked up): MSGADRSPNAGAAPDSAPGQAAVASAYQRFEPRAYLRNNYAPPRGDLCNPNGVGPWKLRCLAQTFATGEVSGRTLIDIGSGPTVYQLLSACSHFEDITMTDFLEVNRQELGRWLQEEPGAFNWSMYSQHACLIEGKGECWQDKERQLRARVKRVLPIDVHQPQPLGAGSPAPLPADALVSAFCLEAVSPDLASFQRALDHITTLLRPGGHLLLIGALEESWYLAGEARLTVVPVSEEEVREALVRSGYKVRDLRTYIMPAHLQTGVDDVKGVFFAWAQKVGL
# Sequence of Glutathione peroxidase 1 (Homo sapiens) (P07203 whole entry, looked up): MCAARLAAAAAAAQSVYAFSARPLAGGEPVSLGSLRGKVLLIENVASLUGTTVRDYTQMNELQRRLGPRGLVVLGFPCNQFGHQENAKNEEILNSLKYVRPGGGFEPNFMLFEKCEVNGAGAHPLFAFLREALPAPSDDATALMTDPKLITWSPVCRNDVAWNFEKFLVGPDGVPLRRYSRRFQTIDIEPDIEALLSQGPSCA
# Sequence of Alpha-galactosidase (Coffea arabica) (Q42656 whole entry, looked up): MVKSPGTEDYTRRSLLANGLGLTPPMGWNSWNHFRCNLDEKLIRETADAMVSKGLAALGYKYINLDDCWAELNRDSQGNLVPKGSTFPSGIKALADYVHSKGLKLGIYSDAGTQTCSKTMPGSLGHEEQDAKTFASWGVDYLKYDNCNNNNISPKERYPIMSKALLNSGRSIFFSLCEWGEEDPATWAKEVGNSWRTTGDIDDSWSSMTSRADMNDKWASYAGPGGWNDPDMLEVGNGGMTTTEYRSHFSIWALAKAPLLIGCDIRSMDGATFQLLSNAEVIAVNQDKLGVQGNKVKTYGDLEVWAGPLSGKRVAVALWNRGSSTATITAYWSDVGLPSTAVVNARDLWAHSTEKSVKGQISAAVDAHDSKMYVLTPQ
# Sequence of Phospholipid hydroperoxide glutathione peroxidase GPX4 (Homo sapiens) (P36969 whole entry, looked up): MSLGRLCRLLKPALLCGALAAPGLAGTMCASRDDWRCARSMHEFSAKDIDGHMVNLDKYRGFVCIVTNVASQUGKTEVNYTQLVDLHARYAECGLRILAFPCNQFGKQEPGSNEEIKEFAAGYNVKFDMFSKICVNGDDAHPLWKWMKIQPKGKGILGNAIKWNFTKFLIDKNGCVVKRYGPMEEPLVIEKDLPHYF
# Sequence of Calcium and integrin-binding protein 1 (Homo sapiens) (Q99828 whole entry, looked up): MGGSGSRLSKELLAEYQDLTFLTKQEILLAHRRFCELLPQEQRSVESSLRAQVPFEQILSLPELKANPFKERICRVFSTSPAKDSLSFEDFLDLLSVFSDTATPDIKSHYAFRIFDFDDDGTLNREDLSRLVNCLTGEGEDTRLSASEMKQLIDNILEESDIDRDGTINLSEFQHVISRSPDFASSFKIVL
# Sequence of Nicotinamide N-methyltransferase (Homo sapiens) (P40261 whole entry, looked up): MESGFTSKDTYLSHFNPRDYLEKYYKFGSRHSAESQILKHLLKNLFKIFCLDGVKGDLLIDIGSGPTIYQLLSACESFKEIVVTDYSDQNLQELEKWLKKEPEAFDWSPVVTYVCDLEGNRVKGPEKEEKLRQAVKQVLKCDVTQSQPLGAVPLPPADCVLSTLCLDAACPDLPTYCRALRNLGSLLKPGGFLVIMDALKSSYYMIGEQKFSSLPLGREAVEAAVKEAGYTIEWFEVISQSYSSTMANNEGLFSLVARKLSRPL
# Sequence of Catechol O-methyltransferase (Homo sapiens) (P21964 whole entry, looked up): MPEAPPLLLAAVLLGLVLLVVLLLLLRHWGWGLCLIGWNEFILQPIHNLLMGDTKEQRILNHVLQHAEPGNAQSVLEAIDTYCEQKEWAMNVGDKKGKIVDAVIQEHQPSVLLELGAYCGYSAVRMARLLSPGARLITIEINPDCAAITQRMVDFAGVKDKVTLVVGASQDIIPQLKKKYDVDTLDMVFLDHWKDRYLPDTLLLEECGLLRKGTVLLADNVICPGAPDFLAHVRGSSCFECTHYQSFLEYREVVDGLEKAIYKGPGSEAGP
compound,measurement,setting,value
CC[C@@H](C)[C@H]1C(=O)O[C@H](C(C)C)C(=O)N(C)[C@@H]([C@@H](C)CC)C(=O)O[C@H](C(C)C)C(=O)N(C)[C@@H]([C@H](C)CC)C(=O)O[C@H](C(C)C)C(=O)N1C,Potency,[1],inactive
same,Potency,[2],4.3 µM (active)
same,Potency,[3],inactive
same,Potency,[4],inactive
same,outcome,[5],inactive [at 25.7 µM]
same,Potency,[6],inactive
same,Potency,[7],inactive
same,Potency,[8],inactive
same,Potency,[9],inactive
O=C(CCc1ccc(O)cc1)c1c(O)cc(O)cc1O,outcome,[10],inactive
same,outcome,[11],inactive
same,Potency,[12],inactive
same,outcome,[13],inactive
same,Potency,[14],inactive
same,"activity change, negative = inhibition",[15],-19.9%
same,Potency,[16],inactive
O=C1NC(=O)c2c1c1c3ccccc3n3c1c1c2c2ccccc2n1C1CCC3O1,Potency,[17],3.66 µM (active)
same,Potency,[18],inactive
same,Potency,[19],inactive
same,Potency,[2],0.517 µM (active)
same,Potency,[20],0.731 µM (active)
same,Potency,[3],inactive
CC1Oc2cc3c(-c4c(O)cc(O)c5c(O)c6c(cc45)OC(C)C(C)C6=O)c(O)cc(O)c3c(O)c2C(=O)C1C (stereo not given),Potency,[21],5.8 µM (active)
same,Potency,[17],8.2 µM (active)
same,Potency,[2],1.3 µM (active)
same,activity,[22],-48.2%
same,Potency,[23],24.1 µM (active)
same,activity,[24],-21.1%
same,activity,[25],-60.9%
same,Potency,[3],inactive
